Laboratory results taken from PubChem BioAssay (NCI).
About 83,000 compounds went through this panel and 20% of them were active in at least one assay; those are over-represented in the sample as a whole.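 Negative percent growth values reflect cell death: -40 means 40% of the cells present at the start died, and -100 means all died.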 Calls of active or inactive are those of the source. Rule for the calls: active = growth percent below 10; inactive = the rest.

How the values were obtained:
Assay in all cases: NCI-60 one-dose screen, 48 h (100 = growth as untreated, 0 = no growth, -100 = all killed)
Conditions in all cases: 10 µM
NCI-H23 lung = tested on: NCI-H23 lung
NCI-H226 lung = tested on: NCI-H226 lung
NCI-H322M lung = tested on: NCI-H322M lung
HOP-62 NSCLC = tested on: HOP-62 NSCLC
NCI-H460 lung = tested on: NCI-H460 lung
HOP-92 NSCLC = tested on: HOP-92 NSCLC
NCI-H522 lung = tested on: NCI-H522 lung
A549/ATCC NSCLC = tested on: A549/ATCC NSCLC
786-0 renal = tested on: 786-0 renal
COLO 205 colon = tested on: COLO 205 colon
DU-145 prostate = tested on: DU-145 prostate
K-562 leukemia = tested on: K-562 leukemia
MDA-MB-231 breast = tested on: MDA-MB-231 breast
RXF 393 renal = tested on: RXF 393 renal
SF-268 CNS = tested on: SF-268 CNS
SF-295 CNS = tested on: SF-295 CNS
SF-539 CNS = tested on: SF-539 CNS
UACC-257 melanoma = tested on: UACC-257 melanoma
M14 melanoma = tested on: M14 melanoma
MALME-3M melanoma = tested on: MALME-3M melanoma

Measured: growth

COc1cc(-c2nc(-c3nnc(-c4cccnc4)o3)c3ccccn23)cc(OC)c1OC
inactive: NCI-H23 lung 101% | NCI-H226 lung 86% | NCI-H322M lung 101% | HOP-62 NSCLC 102% | NCI-H460 lung 109% | HOP-92 NSCLC 100% | NCI-H522 lung 94.7% | A549/ATCC NSCLC 93.9% | 786-0 renal 89.1% | COLO 205 colon 119% | DU-145 prostate 114% | K-562 leukemia 95.4% | MDA-MB-231 breast 97.7% | RXF 393 renal 115% | SF-268 CNS 95.7% | SF-295 CNS 79.5% | SF-539 CNS 107% | UACC-257 melanoma 104% | M14 melanoma 110%

Oc1ccc(Cn2cc3c(c2-c2ccccc2)CCc2cnoc2-3)cc1
inactive: NCI-H23 lung 92.8% | NCI-H226 lung 96.4% | NCI-H322M lung 116% | HOP-62 NSCLC 99.2% | NCI-H460 lung 105% | HOP-92 NSCLC 79.2% | NCI-H522 lung 84.5% | A549/ATCC NSCLC 84.1% | 786-0 renal 92.9% | COLO 205 colon 98% | DU-145 prostate 106% | K-562 leukemia 70% | MDA-MB-231 breast 81.5% | RXF 393 renal 110% | SF-268 CNS 106% | SF-295 CNS 82% | SF-539 CNS 94.5% | UACC-257 melanoma 92.2% | M14 melanoma 89.5%

C=CCc1cc(Nc2c3ccc(Cl)cc3nc3ccc(OC)cc23)cc(CN(CC)CC)c1O
active: NCI-H23 lung -0.558% | HOP-62 NSCLC 9.37% | NCI-H460 lung 4.5% | HOP-92 NSCLC -20.5% | NCI-H522 lung -5.89% | K-562 leukemia 3.36% | MALME-3M melanoma 2.15% | MDA-MB-231 breast 0.676% | SF-295 CNS -2.05% | UACC-257 melanoma 4.74%
inactive: NCI-H226 lung 26.3% | NCI-H322M lung 49.5% | A549/ATCC NSCLC 13.3% | 786-0 renal 12.3% | DU-145 prostate 20.5% | RXF 393 renal 32.1% | SF-268 CNS 23% | SF-539 CNS 21.2% | M14 melanoma 19.8%

CCN(CC)CCOC(=O)c1ccc(N=Nc2ccc(O)c(OC)c2)cc1
inactive: NCI-H23 lung 94.5% | NCI-H226 lung 90.4% | NCI-H322M lung 90.9% | HOP-62 NSCLC 98.8% | NCI-H460 lung 110% | HOP-92 NSCLC 94.6% | NCI-H522 lung 63.8% | A549/ATCC NSCLC 91.1% | 786-0 renal 95.9% | DU-145 prostate 108% | K-562 leukemia 95.3% | MALME-3M melanoma 97% | MDA-MB-231 breast 110% | RXF 393 renal 89.4% | SF-268 CNS 94.7% | SF-295 CNS 101% | SF-539 CNS 96.4% | UACC-257 melanoma 96.5% | M14 melanoma 103%

Cc1cc(Nc2cccc(F)c2)nc(NCc2ccccc2)n1
inactive: NCI-H226 lung 40.4% | NCI-H322M lung 63.2% | HOP-62 NSCLC 70.5% | A549/ATCC NSCLC 16.2% | 786-0 renal 45.7% | DU-145 prostate 22.8% | K-562 leukemia 13.3% | MALME-3M melanoma 43.9% | MDA-MB-231 breast 20.9% | RXF 393 renal 76.6% | SF-268 CNS 40.4% | SF-295 CNS 16.7% | SF-539 CNS 56.8% | UACC-257 melanoma 29.8% | M14 melanoma 28.5%
active: NCI-H23 lung -2.43% | NCI-H460 lung 6.63% | HOP-92 NSCLC -2.56% | NCI-H522 lung 6.89%

CC[C@@]1(C(N)=O)CC2C=CC1C2 (some centres not stated)
inactive: NCI-H23 lung 110% | NCI-H226 lung 102% | NCI-H322M lung 142% | HOP-62 NSCLC 111% | NCI-H460 lung 122% | HOP-92 NSCLC 97.2% | NCI-H522 lung 101% | A549/ATCC NSCLC 107% | 786-0 renal 98.9% | COLO 205 colon 114% | DU-145 prostate 113% | K-562 leukemia 92.6% | MDA-MB-231 breast 109% | RXF 393 renal 112% | SF-268 CNS 119% | SF-295 CNS 110% | SF-539 CNS 111% | UACC-257 melanoma 118% | M14 melanoma 102%

Fc1ccc2[nH]c3c(NCCCN4CCOCC4)ncnc3c2c1
inactive: NCI-H23 lung 83.2% | NCI-H226 lung 62.2% | NCI-H322M lung 53.6% | HOP-62 NSCLC 32.7% | NCI-H460 lung 54% | HOP-92 NSCLC 63.9% | NCI-H522 lung 58.1% | A549/ATCC NSCLC 54.5% | 786-0 renal 24.1% | DU-145 prostate 79.2% | K-562 leukemia 73.9% | MALME-3M melanoma 61.5% | MDA-MB-231 breast 55.6% | RXF 393 renal 60.8% | SF-268 CNS 61.5% | SF-295 CNS 39% | SF-539 CNS 65% | UACC-257 melanoma 107% | M14 melanoma 85.3%

C[C@]12CC[C@H]3[C@@H](CCC4=CC(=O)CC[C@@]43C)[C@@H]1CC[C@@H]2c1csc(N)n1
inactive: NCI-H23 lung 36.2% | NCI-H226 lung 60.1% | NCI-H322M lung 110% | HOP-62 NSCLC 70.2% | NCI-H460 lung 42.4% | HOP-92 NSCLC 65.4% | NCI-H522 lung 63.1% | A549/ATCC NSCLC 60.7% | 786-0 renal 68.1% | COLO 205 colon 25.6% | DU-145 prostate 78.2% | K-562 leukemia 26% | MDA-MB-231 breast 66.8% | RXF 393 renal 76.8% | SF-268 CNS 89.6% | SF-295 CNS 50.3% | SF-539 CNS 81% | UACC-257 melanoma 49.6% | M14 melanoma 61%
